Compound activity: PubChem, National Center for Advancing Translational Sciences (NCATS)
An excerpt weighted towards active compounds, which were near 7.9% of everything screened.
SW480 rereplic = A quantitative high throughput screen for small molecules that induce DNA re-replication in SW480 colon adenocarcinoma cells; SW480 DNA re-replication, Hoechst DNA content imaging, 48 h; 1.8% of 340,000 active; Potency, µM (titrated, usually from 46.1 µM), without a hit: top-dose re-replication activation, most hits filed as activators; also: % of control where 0% means no effect; nearly all actives have a fitted effect of over 55% in size
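SW480 cells exposed to compounds for 48 hr at 37 C, 5% CO2, then Hoechst-stained 40 min. Nuclear DNA content imaged by fluorescence scanning (405 nm excitation, 500-530 nm emission); re-replication scored as increased high-intensity nuclei.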
HT1080NT lethal = qHTS for induction of synthetic lethality in tumor cells producing 2HG: qHTS for the HT-1080-NT fibrosarcoma cell line | Potency, µM (titrated, usually from 46.1 µM), for the others: at the highest dose activity, negative = less viability, usual class: cytotoxic | 1.6% of 360,000 active | HT-1080-NT fibrosarcoma viability, CellTiter-Glo ATP luminescence, 48 h;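 also: NT is the 2HG producing partner of a matched IDH1 knockdown line; 0% = DMSO-treated cells and -100% = media-only wells without cells; nearly all actives have a fitted effect of over 55% in size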
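Viability of the 2HG-overproducing fibrosarcoma line after 48 hours of compound exposure at 37 degrees C was determined by luminescence with CellTiter-Glo, and concentration-effect curves were then fitted and categorized.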
KB-V1 cytotox = qHTS assay for MDR1-selective chemotherapeutics: Primary screen using the drug-selected MDR subline cells KB-V1 | KB-V1 MDR cells viability, CellTiter-Glo, 72 h | Potency, µM (highest dose often 46.1 µM), actives largely listed as cytotoxic | 3.4% of 400,000 active | AID 1347076, 2019; also: % is scaled to controls: 0 for no effect and ±100 for the full control effect; nearly all actives have a fitted effect of over 60% in size
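Cytotoxicity via CellTiter-Glo luminescence after 72 h compound exposure at 37 degrees C. Cells: drug-selected KB-V1 line, DMEM phenol-red free plus 10% FBS. Compounds tested at multiple concentrations; normalized data fitted to concentration-effect curves.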
HT1080 IDH1KD tx = qHTS for induction of synthetic lethality in tumor cells producing 2HG: qHTS for the HT-1080-IDH1KD cell line | Potency, µM (series often up to 46.1 µM), for the others: at the highest dose activity, negative = toxicity, hits mostly cytotoxic | HT-1080 IDH1 knockdown viability, ATP luminescence, 48 h | 2% of 360,000 active | AID 686971, 2013;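 also: 0% = DMSO wells and -100% = cell-free medium wells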
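HT-1080-IDH1KD cells (IDH1 knocked down), 750/well in RPMI with 5% FBS, treated with compound 48 h at 37 degrees C. Viability by CellTiter-Glo luminescence, normalised to DMSO and no-cell wells; concentration-response curves classed.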
KB-3-1 tox = qHTS assay for MDR1-selective chemotherapeutics: Primary screen using the parental adenocarcinoma cell KB-3-1; KB-3-1 viability, CellTiter-Glo ATP luminescence, 72 h; 1.4% of 400,000 active; Potency, µM (highest dose often 46.1 µM), most hits filed as cytotoxic; AID 1347075, 2019; also: % is scaled to controls: 0 for no effect and ±100 for the full control effect; nearly all actives have a fitted effect of over 60% in size
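Cytotoxicity in the drug-sensitive parental line KB-3-1 was scored as loss of CellTiter-Glo luminescence following 72 h incubation with compound. Values come from curve fitting of normalized concentration-response data.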
MCF10A rereplic = A quantitative high throughput screen for small molecules that induce DNA re-replication in MCF 10a normal breast cells; MCF 10A DNA re-replication, Hoechst nuclear intensity, 48 h; Potency, µM (series often up to 46.1 µM), for inactives: top-dose activity, positive = re-replication, actives largely listed as activators; 2.9% of 350,000 active; AID 624296, 2012; also: % of control where 0% means no effect; nearly all actives have a fitted effect of over 50% in size
Numbers without * were called inactive; i = inactive; ? = inconclusive; · = not tested or not shown. Calls follow the shape of the dose curve; as a rule, active = well fitted curve in the direction sought with a large enough effect; inconclusive = small, poorly fitted or top-dose-only effect, or another doubt; inactive = no such curve, though single readings can be large; an effect the other way counts as inactive or inconclusive. Potency is read from the fitted curve at half-maximal effect.

SMILES	SW480 rereplic	HT1080NT lethal	KB-V1 cytotox	HT1080 IDH1KD tx	KB-3-1 tox	MCF10A rereplic
COc1ccc(CCN(Cc2cccs2)S(=O)(=O)c2ccc(-n3cnnn3)c(OC)c2)cc1OC	0%	?	2.6µM*	-10%	i	-10%
O=C(O)c1cscc1-c1cccc2ccccc12	·	10%	i	-5%	?	·
COC(=O)C1CCN(C(=O)[C@H](C)NC(=O)C2CC(=O)N(c3ccc(F)cc3)C2)CC1 (stereo partly specified)	4%	0%	i	14%	i	-2%
CCOc1cc(N2CCOCC2)c(OCC)cc1NC(=O)CSc1nnc(N)s1	-5%	1%	i	4%	i	-28%
CCc1ccc(C(O)c2ncc(-c3cccc(OC)c3)[nH]2)cc1 (stereo unspecified)	·	-2%	i	-27%	i	·
O=C(Nc1ccc(NC(=O)c2ccc3c(c2)OCCO3)cc1)c1ccccc1	18%	16µM*	?	?	i	3%
NNC(=O)c1oc2nc(-c3ccccc3)cc(-c3ccccc3)c2c1N	?	6%	i	-19%	i	18µM*
O=S1(=O)CCS(=O)(=O)C1c1ccccc1	?	23µM*	i	21µM*	i	?
COc1cccc(-c2nnc3n2N=C(C(C)(C)C)CS3)c1	?	?	21µM*	?	?	?
Cc1ccc2nc(-c3ccc(NC(=S)NCC(C)(C)CN(C)C)cc3)sc2c1	?	0%	?	9%	i	18µM*
CC(C)CNC(=S)NNC(=O)c1csc2c1CCC(C)C2 (stereo unspecified)	-5%	?	7.3µM*	?	i	19%
CN(C)c1ccc(CNC(=O)c2ccc3c(c2)N(C)C(=O)C2CCCCN32)cc1 (stereo unspecified)	·	·	i	·	i	·
COc1ccc(-n2c(CCc3ccccc3)nnc2SCC(=O)c2ccc(Cl)cc2)cc1	14%	8%	5.8µM*	-7%	?	23%
COc1ccc(C)cc1NS(=O)(=O)c1ccc(NC(=O)CN(c2cc([N+](=O)[O-])ccc2C)S(C)(=O)=O)cc1	?	?	i	?	i	22%
NC(=O)COc1ccc(/C=N\NC(=O)CC(=O)NCCc2ccccc2)cc1	-3%	9%	i	5%	i	-17%
Cc1cccc(NC(=O)COC(=O)CN2C(=O)c3ccccc3C2=O)c1C	·	10%	i	7%	i	·
O=C1c2ccccc2NC(c2ccc(F)cc2)N1Cc1ccccc1 (stereo unspecified)	-2%	-7%	i	-5%	i	7%
COc1ccccc1NC(=O)CCCCCN1C(=O)c2cccc([N+](=O)[O-])c2C1=O	-23%	17%	i	2%	i	0.92µM*
COc1ccc(NC(=O)CN(C)C(=O)C(NC(=O)c2ccco2)C(C)C)cc1 (stereo unspecified)	-2%	-2%	i	3%	i	-4%
CCCCCC1CC(=O)C=C(C)C1C(=O)OC (stereo unspecified)	-1%	20%	i	16%	i	0%
Cc1cc(OCc2cc(C(=O)N(C)Cc3nonc3C)no2)cc(C)c1Cl	24%	-25%	?	-23%	i	?
CCOC(=O)[C@]12CCCC=C1N(Cc1ccc(Cl)cc1Cl)C(=O)[C@H](CC(=O)NCC1CCCCC1)C2	·	?	?	?	i	·
CCOC(=O)/C=C(C)/C=C/C=C(C)/C=C/c1c(C)cc(OC)c(C)c1C	1%	·	·	·	·	27µM*
CCOC(=O)c1c(C)[nH]c(C(=O)COC(=O)c2ccncc2)c1C	0%	2%	7.3µM*	1%	?	6%
COc1cccc(NC(=O)COc2ccccc2)c1	20%	2%	i	-7%	i	23µM*
SMILES	SW480 rereplic	HT1080NT lethal	KB-V1 cytotox	HT1080 IDH1KD tx	KB-3-1 tox	MCF10A rereplic
Cc1ccccc1NS(=O)(=O)c1ccc(C(=O)N2CCCC2)cc1	-5%	3%	21µM*	6%	i	3%
Cc1cc(S(=O)(=O)Nc2ccc3ccccc3c2)c(C)s1	?	13µM*	3.3µM*	14µM*	?	6.5µM*
COc1ccc(C(=O)N/N=C(\C)c2ccc(NC(=O)Cc3ccccc3)cc2)c(OC)c1	1%	0%	·	1%	·	-4%
COc1ccccc1N1CCN(c2ccc3ccccc3n2)CC1	-22%	-15%	?	-13%	i	17%
CCOC(=O)C1CCN(Cc2ccc(O)c3ncccc23)CC1	0.92µM*	?	16µM*	-30%	23µM*	4.1µM*
Cc1cc(NC(=O)c2noc3c2CCCC3)nn1Cc1ccc(Cl)cc1	17%	-15%	18µM*	-10%	?	-6%
CCOc1ccc(C(=O)c2cn(CC(=O)Nc3ccc4c(c3)OCCO4)c3ccc(OC)cc3c2=O)cc1	·	·	i	·	i	·
CC(=O)Nc1sc2c(c1-c1nc3ccccc3s1)CN(C(C)C)CC2	2.6µM*	·	?	·	?	?
CC1(C(=O)NCc2ccccc2)Cc2c(-c3ccc(C(N)=O)cc3)ccnc2O1 (stereo unspecified)	·	?	i	1.5µM*	8.2µM*	·
COc1cc(C(=O)Nc2nonc2-c2ccc(C)c(C)c2)cc(OC)c1OC	·	·	i	·	i	·
CCOc1cc(C(=O)Nc2ccc(-c3nc4ccccc4s3)cc2Cl)cc(OCC)c1OCC	·	·	i	·	i	·
CC(=O)N1CC(=O)N=C1SCC(=O)Nc1nc(C)c(-c2ccccc2)s1	2%	?	13µM*	?	?	?
CC(=O)N1CCc2cc(CNC(=O)Nc3ccc(Br)c(C)c3)ccc21	·	·	i	·	i	·
COc1cc(C(=O)C(=O)N2CCN(c3ccc(C)cc3)CC2)cc2ccccc12	·	6%	?	?	i	·
O=c1cc(O)c2c(=O)n(C3CCCCC3)c3ccccc3c2o1	0%	5%	4.1µM*	?	?	?
